Compound activity from PubChem.
Tb PFK block: qHTS Assay to Find Inhibitors of T. brucei phosphofructokinase. ATP-dependent 6-phosphofructokinase (Trypanosoma brucei brucei), O15648. T. brucei PFK, ADP-Glo luminescence. Potency, µM (series often up to 57.5 µM), for the others: top-dose activity, negative = inhibition, hits mostly inhibitors. hit rate 0.17% among 330,000;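 also: 0% = uninhibited 1x PFK enzyme wells and -100% = no-enzyme wells; nearly all actives have a fitted effect of over 60% in size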
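Compounds were pin-transferred as a titration series up to 57 uM into substrate buffer (0.5 mM F6P, 0.1 mM ATP, pH 8.0), then 1.25 nM PFK was added and reactions ran 45 min before ADP-Glo detection.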
PKM2 act: qHTS Assay for Activators of Human Muscle isoform 2 Pyruvate Kinase; Pyruvate kinase PKM (Homo sapiens), P14618; purified PKM2, Kinase-Glo ATP luminescence, activation; response scale: 0% is enzyme alone, no compound; Potency, µM (top dose mostly 57.5 µM), inactives show at the top dose activation, most hits filed as activators; hit rate 0.34% among 260,000; also: % is scaled to controls: 0 for no effect and ±100 for the full control effect; nearly all actives have a fitted effect of over 55% in size
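hPK-M2, >95% pure; 0.1 mM ADP / 0.5 mM PEP final; imidazole pH7.2 buffer w/ 7 mM MgCl2, 50 mM KCl; 1 h RT; Kinase-Glo lum. Intermediate enzyme activity for dual inhibitor/activator qHTS.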
ELG1 DNA repair: qHTS screen for small molecules that inhibit ELG1-dependent DNA repair in human embryonic kidney (HEK293T) cells expressing luciferase-tagged ELG1 | HEK293T ELG1-luciferase reporter, luminescence, 16 h; DNA damage induced by 5-fluorouridine | AID 504467, 2011 | hit rate 2.3% among 330,000 | Potency, µM (series often up to 46.1 µM), without a hit: top-dose activity change, negative = inhibition, actives largely listed as inhibitors; also: % is scaled to controls: 0 for no effect and ±100 for the full control effect; nearly all actives have a fitted effect of over 55% in size
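Luminescence from the luciferase reporter, measured 30 min after ONE-Glo reagent at room temperature, was the read-out. Beforehand, 2,000 cells per well were exposed for 16 hr at 37 °C to 5-fluorouridine together with compound or vehicle.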
Tb PGK inh: qHTS Assay to Find Inhibitors of Phosphoglycerate Kinase. Phosphoglycerate kinase, glycosomal (Trypanosoma brucei brucei), P07378. PGK/GAPDH coupled, Kinase-Glo luminescence, 60 min. Potency, µM (highest dose often 57.5 µM), for the others: at the top dose activity change, negative = inhibition, most hits filed as inhibitors. hit rate 0.043% among 380,000. AID 602233, 2012; also: % is scaled to controls: 0 for no effect and ±100 for the full control effect; nearly all actives have a fitted effect of over 60% in size
Target sequence (P07378 whole entry, looked up): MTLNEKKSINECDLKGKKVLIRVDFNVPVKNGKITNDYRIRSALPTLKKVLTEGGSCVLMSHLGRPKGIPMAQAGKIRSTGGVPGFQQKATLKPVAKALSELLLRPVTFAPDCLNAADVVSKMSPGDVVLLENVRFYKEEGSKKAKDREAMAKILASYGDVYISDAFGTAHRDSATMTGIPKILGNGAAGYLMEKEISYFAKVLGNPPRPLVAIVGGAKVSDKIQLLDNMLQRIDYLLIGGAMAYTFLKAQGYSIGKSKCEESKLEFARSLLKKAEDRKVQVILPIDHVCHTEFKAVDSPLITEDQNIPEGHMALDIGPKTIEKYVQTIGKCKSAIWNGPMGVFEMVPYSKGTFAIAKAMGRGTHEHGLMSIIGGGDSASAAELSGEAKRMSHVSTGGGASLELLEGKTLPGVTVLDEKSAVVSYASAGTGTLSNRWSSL
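Recombinant glycosomal PGK reaction used 1,3-bisphosphoglycerate generated in-well by GAPDH (100nM final) in 100mM TEA pH 7.6, 5mM MgCl2, 0.01% Tween-20. After 60 minutes at room temperature, ATP was read by Kinase-Glo Plus luminescence end-point.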
Rango release inh: qHTS Assay for Inhibitors of RanGTP induced Rango (Ran-regulated importin-beta cargo) - Importin beta complex dissociation. AID 540253, 2011. Biochemical FRET Rango-importin beta, RanGTP-induced dissociation. Potency, µM (top dose mostly 46.1 µM), without a hit: top-dose activity change, negative = inhibition. Snurportin-1 (Homo sapiens) + GTP-binding nuclear protein Ran (Homo sapiens) + Importin …. hit rate 0.071% among 340,000; calls by dose curve; also: % of control where 0% means no effect; nearly all actives have a fitted effect of over 45% in size
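Compounds preincubate 5 min with complex of recombinant Rango and importin beta in PBS with 1 mM DTT. Ran (0.6 uM) loaded with 2 mM GTP plus 0.2 uM RCC1 starts dissociation; FRET is recorded 45 min later.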
Rango-impB inh: qHTS Assay for Inhibitors of Rango (Ran-regulated importin-beta cargo) - Importin beta complex formation; Potency, µM (titrated, usually from 92.2 µM), inactives show at the top dose inhibition of complex formation; hit rate 0.031% among 340,000; AID 540263, 2011; Rango CFP/YFP FRET sensor + importin beta, 45 min; calls by dose curve;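 also: 0% = DMSO wells and 100% = buffer wells lacking importin beta; nearly all actives have a fitted effect of over 15% in size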
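Inhibition scored from the CFP 486 nm/YFP 530 nm FRET ratio 45 min after adding 0.125 microM importin beta to 50 nM Rango biosensor preincubated 5 min with compound (room temperature, PBS with DTT, Tween-20, BSA). No-importin wells as positive control.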
ELG1 FLuc counter: qHTS screen for small molecules that inhibit ELG1-dependent DNA repair: Hit Confirmation in Cell-Based Luciferin Assay; shares compounds with ELG1 DNA repair; cell-free firefly luciferase luminescence counter-screen, ViewLux; hit rate 3% among 350; Potency, µM (doses to about 46.1 µM), for inactives: at the highest dose activity change, negative = inhibition, most hits filed as inhibitors; also: % is scaled to controls: 0 for no effect and ±100 for the full control effect
ELG1 Luc conf: HTS assay for small molecules that inhibit ELG1-dependent DNA repair in human embryonic kidney (HEK293T) cells expressing luciferase-tagged ELG1: Hit Confirmation; hit rate 68% among 670; shares compounds with ELG1 DNA repair; HEK293T ELG1-luciferase levels, luminescence; cells co-treated with 5-fluorouridine; Potency, µM (series often up to 46.1 µM), for inactives: at the highest dose activity change, negative = inhibition, actives largely listed as inhibitors; also: % is scaled to controls: 0 for no effect and ±100 for the full control effect; nearly all actives have a fitted effect of over 55% in size
ELG1 MMS Luc: confirmation of human ELG1 repair inhibitors, MMS stimulated. Potency, µM (top dose mostly 46.1 µM), without a hit: at the highest dose activity change, negative = inhibition, usual class: inhibitors. AID 624249. hit rate 53% among 670. HEK293T luciferase-tagged ELG1 level, MMS stimulated. shares compounds with ELG1 DNA repair; also: % is scaled to controls: 0 for no effect and ±100 for the full control effect; nearly all actives have a fitted effect of over 60% in size
ELG1 5-FU: qHTS screen for small molecules that inhibit ELG1-dependent DNA repair: Hit Confirmation with 5FU Viability | shares compounds with ELG1 DNA repair | cell viability with 5-FU, ELG1-dependent repair | Potency, µM (titrated, usually from 46.1 µM), for the others: at the top dose activity change, negative = viability loss, actives largely listed as cytotoxic | 670 tested, under 10 active | AID 624250, 2012;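 also: ELG1-luc HEK293T cells cotreated with 5-fluorouridine at 10 µM final; viability measured 16 h after compound addition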
ELG1 MMS viab: qHTS screen for small molecules that inhibit ELG1-dependent DNA repair: Hit Confirmation with MMS Viability | shares compounds with ELG1 DNA repair | AID 624251, 2012 | Potency, µM (doses to about 46.1 µM), without a hit: top-dose activity change, negative = viability loss, usual class: cytotoxic | Cell viability with MMS, ELG1-dependent DNA repair | hit rate 33% among 670;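 also: ELG1-luc HEK293T cells co-treated with 10 µM MMS; viability read 16 h after compound addition; % is scaled to controls: 0 for no effect and ±100 for the full control effect; nearly all actives have a fitted effect of over 60% in size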
Cell viab unstim: qHTS screen for small molecules that inhibit ELG1-dependent DNA repair: Hit Confirmation with Unstimulated Viability Assay. shares compounds with ELG1 DNA repair. cell viability counter-screen, unstimulated, luminescence. Potency, µM (doses to about 45.9 µM), without a hit: top-dose activity change, negative = loss of viability, most hits filed as cytotoxic. hit rate 8% among 900. AID 624252, 2012;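 also: compound exposure lasted 16 hours before reading; % is scaled to controls: 0 for no effect and ±100 for the full control effect; nearly all actives have a fitted effect of over 55% in size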
FLuc biochem: qHTS screen for small molecules that inhibit ELG1-dependent DNA repair: Hit Confirmation in Biochemical Luciferin Assay; Potency, µM (titrated, usually from 57.5 µM), for the others: top-dose activity, negative = inhibition, usual class: inhibitors; purified firefly luciferase, luminescence counter-screen; hit rate 10% among 350; shares compounds with ELG1 DNA repair; also: % is scaled to controls: 0 for no effect and ±100 for the full control effect
An asterisk follows results filed as active; i = inactive; u = inconclusive; x = no result given; [ ] = dose if it differs, or a comment. Compounds with a hit are over-represented: about 2.4% of the library has one in this group of screens. Unless noted, calls follow the shape of the dose curve; as a rule, active = well fitted curve in the direction sought with a large enough effect; inconclusive = small, poorly fitted or top-dose-only effect, or another doubt; inactive = no such curve, though single readings can be large; an effect the other way counts as inactive or inconclusive. Potency is read from the fitted curve at half-maximal effect.

SMILES	Tb PFK block	PKM2 act	ELG1 DNA repair	Tb PGK inh	Rango release inh	Rango-impB inh	ELG1 Luc conf	ELG1 MMS Luc	ELG1 5-FU	ELG1 MMS viab	Cell viab unstim	others
Cc1cccc(Cn2cnc3c(sc4nc(C)cc(C)c43)c2=O)c1	-5%	10%	8%	-6%	-3%	-4%	x	x	x	x	x
Cc1ccc2c(c1)S/C(=C/c1ccc[n+](CCO)c1)N2C	0%	-9%	2.9µM*	0%	-16%	u	2%	8.9µM*	-14%	8.9µM*	u
CCN(CC)S(=O)(=O)c1ccc(N2CCOCC2)c(NC(=O)c2[nH]c(C)c(C(C)=O)c2C)c1	0%	x	u	10%	u	2%	x	x	x	x	-7%
COc1ccc(Cc2nc3ccc(C(=O)N(C)Cc4nccs4)cc3o2)cc1OC	-11%	x	4.1µM*	-5%	23%	-6%	u	2.2µM*	9%	7.9µM*	u
CCOC(=O)c1cc(-c2cc3ccccc3o2)nc2c1c(=O)[nH]c(=O)n2CCOC	-5%	-6%	-17%	-10%	-19%	u	x	x	x	x	x
CC(=O)NC(CCS(C)(=O)=O)C(=O)Nc1cc(Cl)ccc1Cl (stereo not drawn)	-1%	-7%	13%	i	-11%	0%	x	x	x	x	x
CSc1ccc(C(=O)c2[nH]c(=O)[nH]c2C)cc1	1%	x	u	-6%	-11%	4%	x	x	x	x	u	ELG1 FLuc counter=171%;FLuc biochem=u
Cc1cc(NC(=O)Cc2ccccc2)c2ccccc2n1	-5%	0%	u	5%	0%	-1%	u	2µM*	1%	2.5µM*	u
O=c1[nH]c(CN2CCN(Cc3ccc4c(c3)OCO4)CC2)nc2sc3c(c12)CCC3	-1%	-13%	0%	x	x	x	x	x	x	x	x
Cc1cc(C(=O)COC(=O)C2=COCCO2)c(C)n1-c1ccccc1	3%	x	u	-8%	19%	4%	x	x	x	x	u	ELG1 FLuc counter=11µM*;FLuc biochem=0.092µM*
Cc1ccc(Cn2ncc(Cl)c(Cl)c2=O)cc1	-7%	7%	u	-6%	u	u	x	x	x	x	x
CCc1cc(=O)oc2c3c(cc(OCC(=O)NCc4cccnc4)c12)OC(C)(C)CC3	0%	1%	3.7µM*	2%	25%	-3%	u	16%	5%	-1%	u
COc1ccc(-c2cc3cc4c(cc3cn2)OCO4)cc1	0%	x	u	i	4%	2%	x	x	x	x	u	ELG1 FLuc counter=-2%;FLuc biochem=0.41µM*
CCCCCCC1(C)NC(=S)N(c2ccccc2)N1 (stereo not drawn)	-10%	0%	u	3%	-5%	-1%	19%	24%	-8%	-15%	u
Cc1ccc(C2=NN(C(=O)CCl)C(c3ccco3)C2)o1 (stereo not drawn)	-2%	18%	2.3µM*	i	-3%	0%	22µM*	4µM*	u	7.1µM*	u
COC(=O)c1ccc(NC(=O)c2ccc(N(C)S(C)(=O)=O)cc2)cc1	-1%	0%	3.7µM*	7%[11.5 µM]	-3%	6%	-12%	5µM*	-7%	5µM*	u
